Our source for the growth values is PubChem BioAssay (NCI).

Molecules are shown by their SMILES. The panel holds about 83,000 compounds, 20% with a hit somewhere; the sample as a whole holds those more often.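 Treatment: one concentration, 48 hours, 96-well format. Scoring: percent growth, with anything below 10 considered active.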 Unmarked numbers belong to inactive results. The source made the active and inactive calls.

This assay has as its system KM12 colon. The assay can be described thus: NCI-60 one-dose screen, 48 h (100 = growth as untreated, 0 = no growth, -100 = all killed). The conditions noted are these: 10 µM unless noted.
For the compound `CCN1C(=O)N(CC)C2C1NN=c1s/c(=C\c3cc4ccccc4[nH]3)c(=O)n12` (centres undefined), the growth is 10.3%.

Consider `CCN(CC)CCCNCc1cc(-c2ccccc2)nc2cc(Cl)ccc12`, for which the growth is 14.5%. Turning to `CC[C@H](CC[C@@H](C)[C@H]1CC[C@H]2[C@@H]3CC[C@@H]4CC(=O)/C(=C\c5ccncc5)C[C@]4(C)[C@H]3CC[C@]12C)C(C)C`, the growth is 102%. On to `CCN(CC)c1ccc(/C=N\NC(=O)c2cccc(Nc3ccnc(C(F)(F)F)c3)c2)c(O)c1`, for which the growth was 23%. Regarding `Cc1cscc(C)c1=S`, the growth is 104%. Under `COC(=O)/C=C1/SC(=Nc2cccc(Cl)c2)N(CCc2c[nH]c3ccc(O)cc23)C1=O` stands 18.9%.

In the case of `O=C(CCCCCCCCC(=O)N/N=C\c1cc(Cl)ccc1O)N/N=C\c1cc(Cl)ccc1O`, the growth is 24.2%. For the compound `COc1ccc(/C=C/C(=O)c2cc3c(N)c(C(=O)Nc4ccc(OC)cc4)sc3nc2C)cc1`, the growth was 13.1%. The result for `CCCCCCOC(=O)CC1=C(C)/C(=C/c2[nH]c(-c3ccc[nH]3)cc2OC)N=C1C` reads -51.4% (active); that for `Cc1ccc(O)c(NC(=O)c2ccc(CNc3ccnc(C(F)(F)F)c3)cc2)c1`, 72.3%; that for `O=C1/C(=C/c2ccc(Br)cc2)COc2ccc(O)c(O)c21`, -68% (active). Under `O=C(/C=C/C12c3ccccc3C(c3ccccc31)C1C(=O)NC(=O)C12)c1ccc(F)cc1` (centres undefined) stands 8.33% (active); under `Cc1ccc(C)c2c1C(O)(C#Cc1ccccc1)c1ccccc1C2(O)C#Cc1ccccc1` (centres undefined), 50.1%; under `C(/C=C/c1ccccc1)=Nc1ccc(CCc2ccc(N=C/C=C/c3ccccc3)cc2)cc1`, 106%.

On to `O=C(Cn1nnc2ccccc21)Nc1ccc(-c2nc3ccccc3s2)cc1`, for which the growth is 91.4%. The result for `CCCCCCCC/C=C\CCCCCCCCOc1ccc(CC(=O)NCC[N+](C)(C)C)cc1` reads 35.7%; that for `COc1cc(/C=C2\CN(S(=O)(=O)c3ccc(C)cc3)C/C(=C\c3cc(CN4CCCCC4)c(O)c(OC)c3)C2=O)cc(CN2CCCCC2)c1O`, -85.2% (active). Turning to `Cc1ncc(C(=O)Nc2ccc(CN3CCN(C)CC3)c(C(F)(F)F)c2)cc1C#Cc1cnc(N)c2ccncc12`, the growth is -70% (active). Take `COc1cc(C2=NN(C(C)=O)C(c3ccc(N(C)C)cc3)C2)cc(OC)c1OC` (centres undefined): the growth was 95.4%. The result for `COC1=CC(c2ccc[nH]2)=N/C1=C\c1[nH]c(C)c(CC(=O)OCc2ccccc2)c1C` reads -9.28% (active); that for `CCOC(=O)CSc1nc2sc3c(c2c(=O)n1-c1ccc([N+](=O)[O-])cc1)CCCCC3`, 89.7%.

On to `CN(C)c1ccc(C(=NO)c2ccc(N(C)C)cc2)cc1`, for which the growth was 13.6%. The result for `Cc1ccc(C(=O)c2ccc(CC(=O)N/N=C/c3ccc(O)cc3O)n2C)cc1` reads 36.1%; that for `N#C/C(=C\c1ccc(Br)cc1)c1cc2ccccc2[nH]1`, 90.7%. In the case of `COc1ccc(-c2cn(-c3ccc(Cl)cc3)c(SCC(=O)c3ccc([N+](=O)[O-])cc3)n2)cc1`, the growth is 94.8%. In the case of `COc1ccc(Cc2nnc(Nc3nc4ccccc4s3)s2)cc1`, the growth is 102%. Under `CCOC(=O)c1ccc2c(c1)c1c(C)c3ccncc3c(C)c1n2C` stands 0.78% (active).

Consider `Cc1nc2sc(C(=O)Nc3cccc(Cl)c3)c(N)c2cc1C(O)c1ccccc1` (centres undefined), for which the growth is 18.3%. Under `COc1ccc(C2CC(c3ccc(Nc4nc(Nc5ccc(F)cc5)nc(Nc5ccc(F)cc5)n4)cc3)=NN2C(C)=O)cc1` (centres undefined) stands 95.3%; under `N#Cc1c(NC(=O)c2cccs2)[n+]([O-])c2ccc(Cl)cc2[n+]1[O-]`, 98.6%; under `CC(C)(C)c1cc(C=Nc2cccc(C(F)(F)F)c2)c(O)c(C(C)(C)C)c1`, 102%. Consider `N=c1sc(Cc2cc(Cl)ccc2Cl)cn1CC(=O)c1ccccc1`, for which the growth was 16.1%. Under `COc1ccc(Nc2ncc(C(N)=O)c(NCCCNC(=O)C3CCC3)n2)cc1` stands 29.3%.

On to `Cc1nn(-c2ccccc2)c(/N=C/N(C)C)c1/C=C/C(=O)c1ccc(Cl)cc1`, for which the growth is 101%. Under `COc1ccc2cc(-c3ccc(-c4ccc(C(=N)N)s4)s3)ccc2c1` stands -14.5% (active); under `O=C1c2cccnc2C(=O)c2c1c(C(=O)OCCCN1CCCCC1)c1ccccn21`, -33.2% (active). As for `O[C@@H](c1cc(C(F)(F)F)nc2c(C(F)(F)F)cccc12)[C@H]1CCCCN1`, the growth was 50.1%. Under `Cc1[nH]c(/C=C/C(=O)c2ccc(C(F)(F)F)c(F)c2)c(C)c1C(=O)NCC(C)C` stands 101%. The result for `CCCCCCCCn1ccc2cc(NC(=O)Cn3cc(CN4CCCCCC4)nn3)ccc21` reads -27.8% (active).
